Screening results: PubChem, National Center for Advancing Translational Sciences (NCATS)
Sampled rows, rich in hits. Any-hit rate of the full collection: about 6%.
D1 potentiator – Potentiators of Human D1 Dopamine Receptor: qHTS; D(1A) dopamine receptor (Homo sapiens), P21728; HEK293 TREx D1 cells, calcium flux, dopamine EC20 potentiation; potentiation, % at 10 µM; actives 0.036% (n = 360,000); AID 504651, 2011; in the data active = potentiation above about 30%; also: 0% is about no effect
D1 ag – Allosteric Agonists of the Human D1 Dopamine Receptor: qHTS; D(1A) dopamine receptor (Homo sapiens), P21728; HEK293 T-REx D1 cells, calcium flux, agonist mode; activation, % at 2 µM; actives 1% (n = 360,000); AID 504660, 2011; in the data active = activation above about 30%; also: 0% is about no effect
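Inducible HEK293 T-REx D1 cells, force-coupled to calcium signalling, were plated at 4000 cells/well with tetracycline and held overnight at 30 C. After no-wash calcium dye loading, compound-evoked calcium rise over 180 s flagged agonists.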
DRD3 agonist – qHTS of D3 Dopamine Receptor Agonist: qHTS; actives 0.58% (n = 410,000); AID 652048, 2013; D(3) dopamine receptor (Homo sapiens), P35462; max activation, %; D3R DiscoveRx beta-arrestin cells, luminescence, 90 min; in the data active = max activation above about 30%; also: 0% is about no effect
Target sequence (P35462 whole entry, looked up): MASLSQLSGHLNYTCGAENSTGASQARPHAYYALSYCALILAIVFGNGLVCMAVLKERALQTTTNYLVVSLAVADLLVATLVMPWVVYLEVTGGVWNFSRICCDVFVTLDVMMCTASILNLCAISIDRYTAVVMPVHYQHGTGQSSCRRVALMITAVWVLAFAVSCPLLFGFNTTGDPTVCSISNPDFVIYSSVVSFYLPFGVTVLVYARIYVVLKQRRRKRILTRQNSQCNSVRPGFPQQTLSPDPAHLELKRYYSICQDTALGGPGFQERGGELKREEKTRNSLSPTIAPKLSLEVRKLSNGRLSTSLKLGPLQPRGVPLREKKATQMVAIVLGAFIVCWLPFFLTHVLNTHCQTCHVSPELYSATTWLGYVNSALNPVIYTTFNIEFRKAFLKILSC
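Cells at 1500/well, incubated overnight, then treated with pinned compounds (dopamine as control) for 90 min at 37 degrees C. DiscoveRx reagent added for 30 - 60 minutes at room temperature; luminescence read.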
D1 antagonist – Antagonist of Human D 1 Dopamine Receptor: qHTS; D(1A) dopamine receptor (Homo sapiens), P21728; HEK293 TREx D1 cells, calcium flux, dopamine EC80; stronger effect = lower value; activity change, negative = inhibition, % at 10 µM; actives 3.2% (n = 360,000); AID 504652, 2011; in the data active = activity change below about -30%; also: % is scaled to controls: 0 for no effect and ±100 for the full control effect
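Kinetic fluorescence of a calcium dye serves as the read-out. D1-expressing Hek293 Trex cells, induced overnight at 30 C, are exposed to compound for 180 s before an EC80 dopamine addition, then read 180 s further.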
DRD3 antagonist – qHTS of D3 Dopamine Receptor Antagonist: qHTS; D3R cells, DiscoveRx beta-arrestin luminescence, antagonist mode; stronger effect = lower value; actives 2.5% (n = 360,000); max response, negative = inhibition, %; AID 652054, 2013; in the data active = max response below about -50%; also: % is scaled to controls: 0 for no effect and ±100 for the full control effect
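Cells plated overnight at 1500 cells/well, then exposed to library compounds with dopamine controls for 90 minutes at 37 degrees C. DiscoveRx reagent added for 30–60 minutes at room temperature; luminescence read, quantitative HTS format.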
Starred values were filed as active, the others as inactive; ? = inconclusive; . = no result shown; ! = not confirmed by another sample.

SMILES	D1 potentiator	D1 ag	DRD3 agonist	D1 antagonist	DRD3 antagonist
C#CCOCCOCCOCCNc1nc(N2CCN(C(=O)Cn3cc(CCO)nn3)CC2)nc(N2CCN(C(=O)[C@H](Cc3ccc(O)cc3)n3cc(CCO)nn3)CC2)n1	.	.	46.8*	.	?
Cc1ccc(CNC(=O)CCS(=O)(=O)c2cc3c(cc2C)NC(=O)CO3)cc1	-10.2	1.7	0.2	-31.8*!	9.5
O=C(Cn1c(=O)n(-c2ccccc2)c(=O)c2sc3ccccc3c21)N1CCCC1	3.1	-0.5	-0.3	10.0	.
O=c1[nH]c2ccccc2c(O)c1SCCO	2.8	2.8	-1.0	0.4	-3.6
COc1cccc(N=Nc2c(N)[nH]n3c(=O)cc(-c4ccccc4)nc23)c1	-4.8	2.1	-0.5	-39.7*	-16.7
CCn1c(=O)cc(SCC(=O)NCCN2CCN(Cc3ccccc3)CC2)c2ccccc21	-2.4	0.4	-14.8	-32.6*	-16.9
COc1ccc(C2=C/C(=C/c3cccnc3)C(=O)O2)cc1OC	-12.2	59.6*	-4.4	-20.9	-7.3
CC(=O)Nc1ccc(NC(=O)C(C)OC(=O)/C(C#N)=C/c2ccc(N(C)C)cc2)cc1 (centres undefined)	-2.9	83.8*	-2.4	-5.5	-13.7
Cc1ccc(C)c(NC(=S)NCc2ccccc2)c1	-7.6	1.8	-8.2	-36.3*	-0.9
CCOC(=O)c1c(C)[nH]c(C2=NNC(=Nc3ccccc3)SC2)c1C	-2.4	-0.1	-0.2	-11.0	14.5
O=C(CO)[C@@H](O)[C@H](O)[C@H](O)CO	.	.	6.3	.	.
CC(=O)Nc1ccc(C(=O)Nc2ccc(S(=O)(=O)N3CCOCC3)cc2)cc1	-8.4	2.0	1.4	-1.7	3.0
O=c1c2c(-c3ccc(Cl)cc3)csc2ncn1/N=C/c1cccc([N+](=O)[O-])c1O	-3.6	3.6	-23.2	15.8	-60.8*
Nc1c(-c2nc(-c3ccccc3)cs2)c2ccccn2c1C(=O)c1ccc2c(c1)OCO2	-0.9	34.9*	-14.0	-7.8	.
O=C(Nc1c(O)c2ccccc2oc1=O)c1cccc(F)c1	4.0	1.1	-3.0	-1.9	.
COC(=O)c1c(SC)nc2ccccc2c1OCc1ccc(C)cc1C	-2.0	14.0	16.0	4.6	.
COc1cc(OC)cc(C(=O)N2CCN(Cc3ccccc3Br)CC2)c1	-2.8	4.8	-8.8	4.0	2.0
COc1ccc(C(=O)c2cnc3cc4c(cc3c2C)OCO4)cc1	0.6	-0.3	13.6	-30.2*	22.5
O=C(Cn1[nH]c(=O)c2ccccc2c1=O)N1CC=C(c2ccccc2)CC1	-8.3	3.5	1.8	-30.4*	26.3
CC1(C(=O)NCc2ccccc2)Oc2ccccc2NC1=O (centres undefined)	-0.8	-2.8	1.7	16.3	?
COc1ccc(C(=O)N[C@H](C(=O)OCn2nnc3ccccc3c2=O)C(C)C)cc1	3.0	0.2	-4.7	-13.5	11.2
COc1cc(C)nc(N(C)C(C)=O)n1	4.3	3.1	3.0	-34.0*	-8.9
Cc1ccc(-c2ccc(C3C(C#N)=C(N)Oc4n[nH]c(C)c43)o2)cc1 (centres undefined)	-12.5	13.5	0.4	-47.8*	-25.8
c1ccc2c(-c3c[nH]c4ccccc34)c3ccccc3nc2c1	-4.5	1.9	-4.3	23.3	-53.3*
Cc1ccc(NC(=O)Nc2nnc(SCC(=O)Nc3ccc(F)cc3F)s2)cc1	-4.7	1.9	5.0	.	.
O=C(COC(=O)CCC(=O)c1cccs1)NC(=O)c1ccc(OC(F)F)cc1	3.9	3.9	1.8	-4.8	13.6
O=C(O)C1=CCC=CC1C(=O)O (centres undefined)	.	.	-5.1	.	-15.2
O=C(Cn1nc(Cc2ccncc2)c2ccccc2c1=O)Nc1cccnc1Cl	-2.8	1.0	7.6	4.1	0.0
CCN(C(=O)COC(=O)c1nc(Cl)ccc1Cl)C1CCS(=O)(=O)C1 (centres undefined)	-2.6	3.9	-11.1	7.3	4.3
